# From PubChem BioAssay AID651635 (National Center for Advancing Translational Sciences (NCATS), 2013)
# Among all 400,000 compounds or so, about 1,900 (0.47%) were called active. Not shown: some 14% with an inconclusive outcome. Calls follow the shape of the dose curve; as a rule, active = well fitted cell-killing curve with a large enough effect; inconclusive = small, poorly fitted or top-dose-only effect, or effect the other way; inactive = no such curve, though single readings can be large or run the other way. Shown is part of a subset that was picked to be rich in actives. Entries that show only a call come without a potency.
# Experiment: Viability Counterscreen for Primary qHTS for Inhibitors of ATXN expression; also: nearly all actives have a fitted effect of over 40% in size
# Conditions: S2 cells (HEK-293 line with an ATXN2-luciferase reporter) viability, CellTiter-Fluor protease fluorescence, 24 h; series mostly up to 56.7 µM
# Potency is read from the fitted curve at half-maximal effect.
row,Structure (SMILES),Potency
1,CC(=O)Nc1ccccc1-c1nc(CNC(=O)c2ccc(Cl)cc2)c(C)o1,inactive
2,COc1ccc(C)cc1N1C(=O)[C@@H]2C[C@H]1CN2Cc1cccc(OC)c1O,inactive
3,COc1cc(NC(=O)c2[nH]cnc2C(N)=O)cc(C(=O)Nc2cccc(C(F)(F)F)c2)c1,10 µM (active)
4,CCN(CC)c1ccc(/C=N/NC(=O)c2cnccn2)c(O)c1,7.94 µM (active)
5,CC(C)c1ccc(S(=O)(=O)Nc2ccc(O)c(Sc3nc4ccccc4s3)c2)cc1,inactive
6,C[C@@H]1CN(Cc2ccc3c(c2)CN(Cc2ccc(Oc4ncccn4)cc2)CCO3)C[C@H](C)O1,inactive
7,Cc1cc(C(=O)NCC2Cc3cccc(-c4cncnc4)c3O2)c(C)o1 (stereo not drawn),inactive
8,COc1cc(=O)n2c(c1C(=O)N(C)Cc1nonc1C)CCN(C(=O)c1ccc(C)cc1C)CC2,inactive
9,COc1ccc(-c2csc(Nc3cccc(C)n3)n2)cc1OC,inactive
10,Cc1nc2cc(NC(=O)[C@@H]3C[C@@H](Sc4ccccn4)CN3Cc3ccccc3C)ccc2s1,inactive
11,O=C(CSc1ncn[nH]1)Nc1ccc(Br)cc1Br,inactive
12,O=C1CCNCCN1[C@H](CO)Cc1ccccc1,inactive
13,CC(=O)Nc1cc(C(=O)N2CCc3c(Cl)cccc3C2)cc2ncn(CCc3ccccn3)c12,inactive
14,O=[N+]([O-])c1c(NCCO)cc(Sc2nc3ccccc3s2)c2nonc12,20 µM (active)
15,Nc1cccc(OCCCCCOc2cccc(N)c2)c1,inactive
16,O=C(CSc1n[nH]c(=O)n1-c1ccccc1)Nc1ccccc1C(F)(F)F,inactive
17,Cc1cccc(CS(=O)(=O)c2ncc(Cl)c(C(=O)Nc3ccc(F)cc3)n2)c1,31.6 µM (active)
18,CC(C)C[C@H]1CNC(=O)C(=O)N1C[C@@H]1CCCN1C[C@H](Cc1ccccc1)N1C[C@H](CC(C)C)N(CC2CCCCCC2)C(=O)C1=O,inactive
19,COc1cccc2[nH]c(C(=O)NCCc3ccccc3)cc12,inactive
20,COC(=O)CCCCCN1C(=O)NC(c2ccc(-c3ccccc3)cc2)C(C(=O)OCc2ccccc2)=C1C (stereo not drawn),inactive
21,N#Cc1ccc(-c2nc3c(Cl)cc(C(F)(F)F)cn3c2Cc2ccccc2C(F)(F)F)cc1,inactive

row,Structure (SMILES),Potency
1,COc1ccc2c(c1)CCc1cnc(-n3ncc(C(=O)NCCN4CCOCC4)c3C)nc1-2,inactive
2,CN1CCCCCC1C(=O)NCCN1Cc2ccccc2OC(c2ccsc2)C1 (stereo not drawn),inactive
3,COc1ccccc1CCNS(=O)(=O)c1cn(C)nc1C,inactive
4,CCOc1ccc(C(=O)Nc2ccc3nc4c(c(Nc5ccccc5OC)c3c2)CCCC4)cc1,14.1 µM (active)
5,CCCc1c2oc(C(=O)O)cc(=O)c2cc2c(=O)cc(C(=O)O)n(CC)c12,inactive
6,CCN1C(=O)N[C@@H](c2ccccc2)C(C(=O)OC)=C1C,inactive
7,COc1ccc(OCCCn2c(C)nc3cc(C)c(C)cc32)cc1,28.2 µM (active)
8,O=C1CCN(Cc2ccc(-c3ccccc3)cc2)CCN1Cc1ccccn1,inactive
9,CCCCNC(=O)C1CCC(CNS(=O)(=O)c2ccc(NC(C)=O)cc2)CC1 (stereo not drawn),inactive
10,CCCCN1CC(c2nc3ccccc3n2CCCCOc2ccc(C)cc2C)CC1=O (stereo not drawn),25.1 µM (active)
11,Cc1coc2c(O)cc3c(c12)OC1(N2CCCCC2)C(=O)NCCCC31 (stereo not drawn),31.6 µM (active)
12,COc1ccc(NC(=O)C(=O)NCc2ccco2)cc1,inactive
13,Cc1ccc2cccc(NC(=O)c3cccc4ccccc34)c2n1,inactive
14,O=C(CSc1ncn[nH]1)NCc1ccc2c(c1)OCO2,inactive
15,COc1ccc(C2CC(c3cccc(OC)c3)=NN2c2ccc(S(N)(=O)=O)cc2)cc1 (stereo not drawn),inactive
16,O=S(O)CNc1ccc(S(=O)(=O)c2ccc(NCS(=O)O)cc2)cc1,inactive
17,CCOC(=O)c1ccn(S(=O)(=O)c2ccc(C)cc2)c1-c1ccccc1,inactive
18,CS(=O)(=O)NC(=O)CCC/C=C\C[C@H]1C(=O)C[C@@H](O)[C@@H]1/C=C/[C@H](O)COc1ccccc1,inactive
19,COc1ccc(COC[C@H](CC(C)C)N2CCN(C(=O)c3cccc(C(F)(F)F)c3)CCC2=O)cc1,inactive
20,C/C(CC1CC(C)(C)OC1=O)=N/Nc1nc(-c2ccccc2)cs1 (stereo not drawn),inactive
21,O=C(NCC(c1ccc2c(c1)OCO2)N1CCN(c2ccccc2)CC1)C(=O)Nc1ccccc1F (stereo not drawn),inactive

row,Structure (SMILES),Potency
1,COc1cc(/C=C/C(N)=O)cc(OC)c1OC,inactive
2,Cc1cc(-c2ccnc(-n3ncc(C(=O)NCCc4ccncc4)c3C)n2)c(C)s1,inactive
3,O=C(NC1=CC(=O)c2ccccc2C1=O)c1ccccc1,7.08 µM (active)
4,CCOc1ccccc1C(=O)Nc1ccc(S(=O)(=O)N2CCCCC2c2cccnc2)cc1 (stereo not drawn),inactive
5,CCOC(=O)Cc1ccc(NC(=O)Nc2c[nH]c(=O)[nH]c2=O)cc1,inactive
6,CCOC(=O)N1CCC(N2CCOc3ccc(CN4CCC(O)(c5cccnc5)CC4)cc3C2)CC1,inactive
7,CCC(C(=O)OCCN(CC)CC)c1ccccc1 (stereo not drawn),inactive
8,COc1cccc(CSc2nc3nc(C)cc(C)n3n2)c1,inactive
9,CCCNC(=O)c1cc(C2CCCN(C(=O)c3ccc4c(c3)CCO4)C2)on1 (stereo not drawn),inactive
10,CNC[C@H](CC1CCCCC1)NC[C@H](NCCC1CCCC1)[C@H](C)O,17.8 µM (active)
11,O[C@H]1CN(Cc2cccs2)[C@@H](c2ccc(Cl)cc2)C[C@@H]1n1cc(C2CC2)nn1,inactive
12,COc1ccc(C(O)c2nc(-c3ccc(OC)nc3)cs2)cc1 (stereo not drawn),inactive
13,Cc1ccc(-c2csc(NC3OC(=O)c4ccccc43)n2)cc1 (stereo not drawn),25.1 µM (active)
14,Cc1c(C(=O)Nc2ccccn2)oc2ccc(Br)cc12,inactive
15,COC(=O)Cc1ccc(OCC(=O)Nc2ccc(OC(F)(F)F)cc2)cc1,inactive
16,Cc1cc2ncn(CCCCOc3ccccc3)c2cc1C,inactive
17,CN(C)C(=O)[C@@H]1C[C@@H](Sc2nc3ccccc3[nH]2)CN1Cc1ccc(Cl)cc1,inactive
18,CN[C@H]1C[C@H]2c3cc(Oc4ccccc4C)ccc3CCN2C(=O)[C@H]1[C@H](C)O,inactive
19,COC(=O)c1ccccc1C(=O)NCc1nc(N2CCCC2)c2cccc(C)c2n1,inactive
20,CCCCCc1c(Cc2ccccc2)ncn1CCc1ccccc1OC,22.4 µM (active)
21,Cc1c(O)cc2c(c1C)O[C@](C)(CCC[C@H](C)CCC[C@H](C)CCCC(C)C)CC2,inactive
